# Data published in PMC7862700, “An all-to-all approach to the identification of sequence-specific readers for epigenetic DNA modifications on cytosine”.
# Key:
# Test in all cases: DAPPL (digital affinity profiling via proximity ligation, sequencing); 10 mM Tris-HCl pH 7.5, 50 mM NaCl, 1 mM DTT, 4% glycerol, room temperature, 30 min; GST-TFs on glutathione beads, 16-mer random dsDNA library, 0.1% formaldehyde crosslink after washing; high values mean tight binding
# FLI1 = molecular target: T1, FLI1 (Homo sapiens, UniProt Q01543 1-452); conditions: protein: recombinant; tags: N-terminal GST; dsDNA, one strand shown
# T1 sequence: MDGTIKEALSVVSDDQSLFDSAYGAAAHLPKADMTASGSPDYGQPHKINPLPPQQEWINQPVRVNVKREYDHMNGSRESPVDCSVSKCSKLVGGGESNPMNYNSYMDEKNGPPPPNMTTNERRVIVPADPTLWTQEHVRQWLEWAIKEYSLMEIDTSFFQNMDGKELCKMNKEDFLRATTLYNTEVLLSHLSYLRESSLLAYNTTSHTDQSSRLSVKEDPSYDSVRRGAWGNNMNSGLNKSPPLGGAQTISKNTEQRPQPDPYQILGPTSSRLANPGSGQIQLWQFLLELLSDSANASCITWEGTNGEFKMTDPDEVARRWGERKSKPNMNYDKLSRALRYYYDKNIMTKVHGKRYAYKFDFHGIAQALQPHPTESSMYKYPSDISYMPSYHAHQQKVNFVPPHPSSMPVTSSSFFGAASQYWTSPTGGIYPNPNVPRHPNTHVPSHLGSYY
# Summary of the method: (§1)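 A tag-only sample was pooled with DNA-barcoded human transcription factors that had been expressed in yeast as GST fusions and captured on glutathione beads. The pools were incubated for 30 min at room temperature with 200 nmole of a random double-stranded 16-mer DNA library in Tris/NaCl/DTT/glycerol buffer, then washed, crosslinked with 0.1% formaldehyde, proximity-ligated (BsaI/T4 ligase, 1 h, 37 °C), PCR-amplified and sequenced on an Illumina NextSeq500. Binding signal is each hexamer's read frequency for a factor divided by its frequency for the tag-only sample.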
# ELK1 = molecular target: T2, ELK1 (Homo sapiens, UniProt P19419 1-428); conditions: protein: recombinant; tags: N-terminal GST; dsDNA, one strand shown
# T2 sequence: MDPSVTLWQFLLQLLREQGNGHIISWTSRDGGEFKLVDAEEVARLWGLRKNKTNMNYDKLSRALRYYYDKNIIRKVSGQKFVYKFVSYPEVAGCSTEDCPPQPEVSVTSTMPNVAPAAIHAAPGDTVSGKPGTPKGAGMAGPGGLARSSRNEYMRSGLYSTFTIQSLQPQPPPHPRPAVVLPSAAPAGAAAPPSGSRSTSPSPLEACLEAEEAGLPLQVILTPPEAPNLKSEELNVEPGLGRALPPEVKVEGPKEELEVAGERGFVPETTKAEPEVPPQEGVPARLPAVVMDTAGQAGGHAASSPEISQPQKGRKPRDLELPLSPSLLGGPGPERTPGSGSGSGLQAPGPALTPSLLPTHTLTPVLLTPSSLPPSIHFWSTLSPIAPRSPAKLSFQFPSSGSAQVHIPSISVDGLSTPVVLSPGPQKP
# Summary of the method: as §1
# GABPA = molecular target: T3, GABPA (Homo sapiens, UniProt Q06546 1-454); conditions: protein: recombinant; tags: N-terminal GST; dsDNA, one strand shown
# T3 sequence: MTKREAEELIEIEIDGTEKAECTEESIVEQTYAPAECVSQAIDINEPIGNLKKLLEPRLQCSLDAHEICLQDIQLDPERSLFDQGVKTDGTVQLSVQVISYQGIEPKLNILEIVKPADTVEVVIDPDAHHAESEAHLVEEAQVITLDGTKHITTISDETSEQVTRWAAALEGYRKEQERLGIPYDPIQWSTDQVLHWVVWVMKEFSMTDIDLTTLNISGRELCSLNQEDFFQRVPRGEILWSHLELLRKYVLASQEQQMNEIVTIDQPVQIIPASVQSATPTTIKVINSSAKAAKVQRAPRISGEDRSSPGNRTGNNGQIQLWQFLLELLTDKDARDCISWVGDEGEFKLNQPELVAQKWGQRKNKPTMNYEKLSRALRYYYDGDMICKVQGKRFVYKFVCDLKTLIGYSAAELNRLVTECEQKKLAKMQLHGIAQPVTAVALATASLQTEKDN
# Summary of the method: as §1
# ERG = molecular target: T4, ERG (Homo sapiens, UniProt P11308 1-479); conditions: protein: recombinant; tags: N-terminal GST; dsDNA, one strand shown
# T4 sequence: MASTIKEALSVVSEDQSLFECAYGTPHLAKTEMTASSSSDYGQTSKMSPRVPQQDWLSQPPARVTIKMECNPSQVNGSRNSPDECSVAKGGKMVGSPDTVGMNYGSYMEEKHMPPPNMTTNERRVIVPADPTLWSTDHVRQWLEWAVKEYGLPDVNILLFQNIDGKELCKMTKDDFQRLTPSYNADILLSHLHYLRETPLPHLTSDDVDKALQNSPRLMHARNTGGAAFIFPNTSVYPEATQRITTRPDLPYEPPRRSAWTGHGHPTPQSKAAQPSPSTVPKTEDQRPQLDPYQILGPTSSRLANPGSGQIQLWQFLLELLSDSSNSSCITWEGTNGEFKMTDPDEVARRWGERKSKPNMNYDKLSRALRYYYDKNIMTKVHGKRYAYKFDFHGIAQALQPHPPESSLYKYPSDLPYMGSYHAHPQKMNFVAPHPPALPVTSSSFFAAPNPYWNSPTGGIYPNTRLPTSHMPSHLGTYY
# Summary of the method: as §1
# ELF1 = ELF1 (Homo sapiens, UniProt P32519 1-619); conditions: protein: recombinant; tags: N-terminal GST; dsDNA, one strand shown
# ELF1, sequence (P32519 whole entry): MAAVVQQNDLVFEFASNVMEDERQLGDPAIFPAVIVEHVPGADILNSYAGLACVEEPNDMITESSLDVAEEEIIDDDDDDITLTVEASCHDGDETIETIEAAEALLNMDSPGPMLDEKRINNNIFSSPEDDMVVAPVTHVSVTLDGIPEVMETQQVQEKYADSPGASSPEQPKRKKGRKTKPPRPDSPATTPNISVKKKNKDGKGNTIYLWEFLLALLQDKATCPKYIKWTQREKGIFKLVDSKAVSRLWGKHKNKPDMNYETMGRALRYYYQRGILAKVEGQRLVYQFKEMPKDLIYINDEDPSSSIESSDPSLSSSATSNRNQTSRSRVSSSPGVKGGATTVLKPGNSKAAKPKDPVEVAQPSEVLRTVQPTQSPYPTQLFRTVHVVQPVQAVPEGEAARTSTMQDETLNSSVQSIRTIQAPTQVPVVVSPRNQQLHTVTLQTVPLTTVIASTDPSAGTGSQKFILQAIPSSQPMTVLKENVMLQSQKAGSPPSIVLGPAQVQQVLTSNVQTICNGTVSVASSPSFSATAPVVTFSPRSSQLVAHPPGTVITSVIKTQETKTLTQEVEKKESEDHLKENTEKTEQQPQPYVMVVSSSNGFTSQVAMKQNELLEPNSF
# Summary of the method: as §1
# EHF = molecular target: T5, EHF (Homo sapiens, UniProt Q9NZC4 1-300); conditions: protein: recombinant; tags: N-terminal GST; dsDNA, one strand shown
# T5 sequence: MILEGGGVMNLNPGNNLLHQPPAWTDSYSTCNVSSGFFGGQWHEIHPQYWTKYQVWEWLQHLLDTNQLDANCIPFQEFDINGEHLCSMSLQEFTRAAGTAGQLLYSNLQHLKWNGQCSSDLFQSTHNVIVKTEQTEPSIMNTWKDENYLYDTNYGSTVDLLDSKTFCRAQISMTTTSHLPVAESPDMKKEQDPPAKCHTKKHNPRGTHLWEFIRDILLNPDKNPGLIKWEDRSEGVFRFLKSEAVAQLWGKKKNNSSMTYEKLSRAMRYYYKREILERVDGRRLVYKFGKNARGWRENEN
# Summary of the method: as §1
# SPI1 = SPI1 (Homo sapiens, UniProt P17947 1-270); conditions: protein: recombinant; tags: N-terminal GST; dsDNA, one strand shown
# Summary of the method: as §1
# SPIB = SPIB (Homo sapiens, UniProt Q01892 1-262); conditions: protein: recombinant; tags: N-terminal GST; dsDNA, one strand shown
# SPIB, sequence (Q01892 whole entry): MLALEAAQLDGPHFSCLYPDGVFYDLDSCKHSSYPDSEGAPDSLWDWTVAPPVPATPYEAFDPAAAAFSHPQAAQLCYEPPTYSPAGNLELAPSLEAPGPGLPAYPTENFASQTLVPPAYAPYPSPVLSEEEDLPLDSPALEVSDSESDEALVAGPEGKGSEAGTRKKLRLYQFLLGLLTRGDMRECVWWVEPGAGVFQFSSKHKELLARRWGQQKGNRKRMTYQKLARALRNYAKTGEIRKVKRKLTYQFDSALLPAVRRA
# Summary of the method: as §1
# ELK3 = molecular target: T6, ELK3 (Homo sapiens, UniProt P41970 1-407); conditions: protein: recombinant; tags: N-terminal GST; dsDNA, one strand shown
# T6 sequence: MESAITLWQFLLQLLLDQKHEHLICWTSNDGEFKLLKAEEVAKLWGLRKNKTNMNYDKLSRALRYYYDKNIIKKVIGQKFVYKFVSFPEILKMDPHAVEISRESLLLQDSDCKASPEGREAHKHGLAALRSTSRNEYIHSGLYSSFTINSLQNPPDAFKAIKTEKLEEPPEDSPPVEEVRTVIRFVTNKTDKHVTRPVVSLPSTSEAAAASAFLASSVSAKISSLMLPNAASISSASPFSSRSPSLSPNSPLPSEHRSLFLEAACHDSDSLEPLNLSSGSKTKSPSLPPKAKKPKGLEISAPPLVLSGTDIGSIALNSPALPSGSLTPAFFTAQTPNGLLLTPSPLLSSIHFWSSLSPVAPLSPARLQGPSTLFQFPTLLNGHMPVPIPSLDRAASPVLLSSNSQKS
# Summary of the method: as §1
# FEV = molecular target: T7, FEV (Homo sapiens, UniProt Q99581 1-238); conditions: protein: recombinant; tags: N-terminal GST; dsDNA, one strand shown
# T7 sequence: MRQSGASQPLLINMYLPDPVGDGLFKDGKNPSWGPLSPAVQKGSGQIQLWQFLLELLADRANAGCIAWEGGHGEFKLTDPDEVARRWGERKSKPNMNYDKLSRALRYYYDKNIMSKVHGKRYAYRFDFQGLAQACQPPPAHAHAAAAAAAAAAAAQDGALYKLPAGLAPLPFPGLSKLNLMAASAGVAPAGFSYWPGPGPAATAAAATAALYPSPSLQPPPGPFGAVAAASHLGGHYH
# Summary of the method: as §1
# ETV5 = ETV5 (Homo sapiens, UniProt P41161 1-510); conditions: protein: recombinant; tags: N-terminal GST; dsDNA, one strand shown
# ETV5, sequence (P41161 whole entry): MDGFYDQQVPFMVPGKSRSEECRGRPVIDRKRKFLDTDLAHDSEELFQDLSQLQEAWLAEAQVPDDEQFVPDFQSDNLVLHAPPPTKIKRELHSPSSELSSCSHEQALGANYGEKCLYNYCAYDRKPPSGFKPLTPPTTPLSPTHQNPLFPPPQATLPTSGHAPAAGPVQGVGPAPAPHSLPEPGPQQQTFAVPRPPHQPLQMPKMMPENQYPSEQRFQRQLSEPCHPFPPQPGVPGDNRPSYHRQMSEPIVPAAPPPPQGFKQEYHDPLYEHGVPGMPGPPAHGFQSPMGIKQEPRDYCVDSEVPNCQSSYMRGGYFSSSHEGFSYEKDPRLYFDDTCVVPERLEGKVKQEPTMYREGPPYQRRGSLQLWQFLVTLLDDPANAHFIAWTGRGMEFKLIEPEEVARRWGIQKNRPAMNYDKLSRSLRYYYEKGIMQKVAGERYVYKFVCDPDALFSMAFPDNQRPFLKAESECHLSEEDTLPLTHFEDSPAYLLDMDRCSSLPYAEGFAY
# Summary of the method: as §1
# HSF1 = HSF1 (Homo sapiens, UniProt Q00613 1-529); conditions: protein: recombinant; tags: N-terminal GST; chain copies: 3; dsDNA, one strand shown
# HSF1, sequence (Q00613 whole entry): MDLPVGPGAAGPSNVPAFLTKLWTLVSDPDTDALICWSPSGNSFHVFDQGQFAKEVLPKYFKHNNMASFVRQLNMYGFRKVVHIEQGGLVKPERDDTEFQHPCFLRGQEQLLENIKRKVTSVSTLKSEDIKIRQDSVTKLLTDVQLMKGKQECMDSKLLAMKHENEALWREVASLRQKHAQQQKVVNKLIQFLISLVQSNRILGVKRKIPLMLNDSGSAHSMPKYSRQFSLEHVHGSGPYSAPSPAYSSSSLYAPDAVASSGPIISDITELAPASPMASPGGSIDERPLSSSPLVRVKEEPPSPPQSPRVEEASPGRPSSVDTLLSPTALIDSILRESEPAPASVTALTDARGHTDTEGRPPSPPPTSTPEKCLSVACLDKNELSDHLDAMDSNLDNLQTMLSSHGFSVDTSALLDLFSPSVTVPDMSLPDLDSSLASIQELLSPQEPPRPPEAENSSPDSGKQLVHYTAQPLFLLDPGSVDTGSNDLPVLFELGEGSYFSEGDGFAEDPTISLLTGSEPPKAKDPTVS
# Summary of the method: as §1
# SPIC = molecular target: T8, SPIC (Homo sapiens, UniProt Q8N5J4 1-248); conditions: protein: recombinant; tags: N-terminal GST; dsDNA, one strand shown
# T8 sequence: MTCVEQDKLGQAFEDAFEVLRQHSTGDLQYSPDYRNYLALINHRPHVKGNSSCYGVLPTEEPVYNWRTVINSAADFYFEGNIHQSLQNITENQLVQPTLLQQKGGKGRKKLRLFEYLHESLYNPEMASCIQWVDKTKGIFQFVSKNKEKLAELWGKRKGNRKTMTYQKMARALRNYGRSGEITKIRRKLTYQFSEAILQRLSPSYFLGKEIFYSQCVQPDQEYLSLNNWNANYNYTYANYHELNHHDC
# Summary of the method: as §1
# ELF4 = ELF4 (Homo sapiens, UniProt Q99607 1-663); conditions: protein: recombinant; tags: N-terminal GST; dsDNA, one strand shown
# ELF4, sequence (Q99607 whole entry): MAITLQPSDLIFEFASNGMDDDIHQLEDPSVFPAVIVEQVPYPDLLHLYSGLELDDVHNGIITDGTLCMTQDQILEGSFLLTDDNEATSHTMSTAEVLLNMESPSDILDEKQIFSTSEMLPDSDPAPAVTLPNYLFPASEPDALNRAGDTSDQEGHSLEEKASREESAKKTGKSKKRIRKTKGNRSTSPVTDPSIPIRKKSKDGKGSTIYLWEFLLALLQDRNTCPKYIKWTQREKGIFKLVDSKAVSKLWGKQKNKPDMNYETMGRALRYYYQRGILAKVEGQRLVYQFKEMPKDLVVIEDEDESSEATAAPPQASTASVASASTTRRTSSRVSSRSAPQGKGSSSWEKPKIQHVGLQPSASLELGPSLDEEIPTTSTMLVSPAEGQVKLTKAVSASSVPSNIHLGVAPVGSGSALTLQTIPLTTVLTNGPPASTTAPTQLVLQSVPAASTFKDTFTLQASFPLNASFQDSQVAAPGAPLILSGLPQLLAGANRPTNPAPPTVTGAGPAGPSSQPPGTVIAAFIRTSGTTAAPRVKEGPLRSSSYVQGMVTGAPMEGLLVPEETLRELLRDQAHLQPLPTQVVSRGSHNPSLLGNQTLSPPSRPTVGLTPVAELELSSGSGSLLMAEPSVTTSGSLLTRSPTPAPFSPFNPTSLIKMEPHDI
# Summary of the method: as §1
# ELK4 = molecular target: T9, ELK4 (Homo sapiens, UniProt P28324-2 1-405); conditions: protein: recombinant; tags: N-terminal GST; dsDNA, one strand shown
# T9 sequence: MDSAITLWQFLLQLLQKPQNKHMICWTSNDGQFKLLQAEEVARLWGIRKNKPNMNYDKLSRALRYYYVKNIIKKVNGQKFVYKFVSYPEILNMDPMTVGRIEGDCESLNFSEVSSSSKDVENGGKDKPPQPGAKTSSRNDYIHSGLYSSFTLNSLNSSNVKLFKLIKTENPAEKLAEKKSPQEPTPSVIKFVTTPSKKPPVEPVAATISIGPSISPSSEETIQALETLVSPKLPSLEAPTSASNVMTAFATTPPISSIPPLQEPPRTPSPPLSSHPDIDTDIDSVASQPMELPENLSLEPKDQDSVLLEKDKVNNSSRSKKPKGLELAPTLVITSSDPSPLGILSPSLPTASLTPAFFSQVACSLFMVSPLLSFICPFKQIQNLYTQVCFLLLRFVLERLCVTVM
# Summary of the method: as §1
# ETV2 = molecular target: T10, ETV2 (Homo sapiens, UniProt O00321 1-342); conditions: protein: recombinant; tags: N-terminal GST; dsDNA, one strand shown
# T10 sequence: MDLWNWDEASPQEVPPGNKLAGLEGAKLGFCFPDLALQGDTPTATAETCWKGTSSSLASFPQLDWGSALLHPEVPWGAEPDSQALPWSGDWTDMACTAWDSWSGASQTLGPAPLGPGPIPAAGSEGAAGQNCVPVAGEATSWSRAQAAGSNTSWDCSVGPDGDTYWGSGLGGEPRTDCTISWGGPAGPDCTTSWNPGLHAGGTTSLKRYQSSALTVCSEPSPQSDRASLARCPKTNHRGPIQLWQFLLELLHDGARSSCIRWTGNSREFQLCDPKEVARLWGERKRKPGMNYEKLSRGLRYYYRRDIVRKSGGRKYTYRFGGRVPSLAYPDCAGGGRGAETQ
# Summary of the method: as §1
# ELF3 = molecular target: T11, ELF3 (Homo sapiens, UniProt P78545 1-371); conditions: protein: recombinant; tags: N-terminal GST; dsDNA, one strand shown
# T11 sequence: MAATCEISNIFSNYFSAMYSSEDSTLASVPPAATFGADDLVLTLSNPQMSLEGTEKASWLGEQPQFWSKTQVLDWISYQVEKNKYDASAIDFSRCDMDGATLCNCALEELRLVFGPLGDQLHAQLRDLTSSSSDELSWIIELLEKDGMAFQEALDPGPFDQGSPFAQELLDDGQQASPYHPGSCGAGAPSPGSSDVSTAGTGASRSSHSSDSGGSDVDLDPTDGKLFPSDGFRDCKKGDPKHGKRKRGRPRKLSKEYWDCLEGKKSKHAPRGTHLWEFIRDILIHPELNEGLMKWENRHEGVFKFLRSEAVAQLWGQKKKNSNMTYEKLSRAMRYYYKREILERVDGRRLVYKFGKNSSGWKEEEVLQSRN
# Summary of the method: as §1
# CRX = CRX (Homo sapiens, UniProt O43186 1-299); conditions: protein: recombinant; tags: N-terminal GST; dsDNA, one strand shown
# CRX, sequence (O43186 whole entry): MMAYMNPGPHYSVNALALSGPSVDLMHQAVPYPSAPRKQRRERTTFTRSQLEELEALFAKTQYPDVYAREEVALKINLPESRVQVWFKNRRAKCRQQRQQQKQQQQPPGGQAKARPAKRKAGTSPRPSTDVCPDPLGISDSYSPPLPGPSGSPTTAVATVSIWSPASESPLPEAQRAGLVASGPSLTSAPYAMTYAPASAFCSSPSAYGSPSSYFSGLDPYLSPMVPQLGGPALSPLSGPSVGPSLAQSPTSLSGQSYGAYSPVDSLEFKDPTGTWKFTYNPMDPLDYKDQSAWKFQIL
# Summary of the method: as §1
# ETV1 = ETV1 (Homo sapiens, UniProt P50549 1-477); conditions: protein: recombinant; tags: N-terminal GST; dsDNA, one strand shown
# ETV1, sequence (P50549 whole entry): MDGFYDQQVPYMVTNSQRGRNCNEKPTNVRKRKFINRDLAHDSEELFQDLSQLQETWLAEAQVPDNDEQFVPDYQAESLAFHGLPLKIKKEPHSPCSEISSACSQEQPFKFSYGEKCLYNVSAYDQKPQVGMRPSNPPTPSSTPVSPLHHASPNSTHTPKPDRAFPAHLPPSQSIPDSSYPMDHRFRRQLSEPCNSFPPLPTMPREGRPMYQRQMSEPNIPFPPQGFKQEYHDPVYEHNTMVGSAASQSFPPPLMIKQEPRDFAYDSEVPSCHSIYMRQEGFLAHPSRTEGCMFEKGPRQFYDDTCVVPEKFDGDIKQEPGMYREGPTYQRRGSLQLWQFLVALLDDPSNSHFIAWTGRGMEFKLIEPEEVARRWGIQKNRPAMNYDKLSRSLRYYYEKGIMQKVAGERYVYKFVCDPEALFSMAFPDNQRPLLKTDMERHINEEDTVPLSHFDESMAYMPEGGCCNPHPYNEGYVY
# Summary of the method: as §1
sequence,measurement,setting,value
ATACAC,binding signal,FLI1,"1.18 fold enrichment (6-mer frequency, TF over GST control)"
same,binding signal,ELK1,"1.19 fold enrichment (6-mer frequency, TF over GST control)"
same,binding signal,GABPA,"1.25 fold enrichment (6-mer frequency, TF over GST control)"
same,binding signal,ERG,"1.25 fold enrichment (6-mer frequency, TF over GST control)"
same,binding signal,ELF1,"1.19 fold enrichment (6-mer frequency, TF over GST control)"
same,binding signal,EHF,"1.22 fold enrichment (6-mer frequency, TF over GST control)"
same,binding signal,SPI1,"1.23 fold enrichment (6-mer frequency, TF over GST control)"
same,binding signal,SPIB,"1.23 fold enrichment (6-mer frequency, TF over GST control)"
same,binding signal,ELK3,"1.21 fold enrichment (6-mer frequency, TF over GST control)"
same,binding signal,FEV,"1.24 fold enrichment (6-mer frequency, TF over GST control)"
same,binding signal,ETV5,"1.22 fold enrichment (6-mer frequency, TF over GST control)"
same,binding signal,HSF1,"1.01 fold enrichment (6-mer frequency, TF over GST control)"
same,binding signal,SPIC,"1.22 fold enrichment (6-mer frequency, TF over GST control)"
same,binding signal,ELF4,"1.24 fold enrichment (6-mer frequency, TF over GST control)"
same,binding signal,ELK4,"1.25 fold enrichment (6-mer frequency, TF over GST control)"
same,binding signal,ETV2,"1.24 fold enrichment (6-mer frequency, TF over GST control)"
same,binding signal,ELF3,"1.16 fold enrichment (6-mer frequency, TF over GST control)"
same,binding signal,CRX,"1.04 fold enrichment (6-mer frequency, TF over GST control)"
same,binding signal,ETV1,"1.31 fold enrichment (6-mer frequency, TF over GST control)"
